# Experimental data published in the supplement of paper PMC11732987, “Enantioselective OTUD7B fragment discovery through chemoproteomics screening and high-throughput optimisation” (Communications Chemistry, 2025).
# Unmarked numbers belong to inactive results.
# Target: T1, USP42 (UniProt Q9H9J4)
# T1 sequence (whole entry): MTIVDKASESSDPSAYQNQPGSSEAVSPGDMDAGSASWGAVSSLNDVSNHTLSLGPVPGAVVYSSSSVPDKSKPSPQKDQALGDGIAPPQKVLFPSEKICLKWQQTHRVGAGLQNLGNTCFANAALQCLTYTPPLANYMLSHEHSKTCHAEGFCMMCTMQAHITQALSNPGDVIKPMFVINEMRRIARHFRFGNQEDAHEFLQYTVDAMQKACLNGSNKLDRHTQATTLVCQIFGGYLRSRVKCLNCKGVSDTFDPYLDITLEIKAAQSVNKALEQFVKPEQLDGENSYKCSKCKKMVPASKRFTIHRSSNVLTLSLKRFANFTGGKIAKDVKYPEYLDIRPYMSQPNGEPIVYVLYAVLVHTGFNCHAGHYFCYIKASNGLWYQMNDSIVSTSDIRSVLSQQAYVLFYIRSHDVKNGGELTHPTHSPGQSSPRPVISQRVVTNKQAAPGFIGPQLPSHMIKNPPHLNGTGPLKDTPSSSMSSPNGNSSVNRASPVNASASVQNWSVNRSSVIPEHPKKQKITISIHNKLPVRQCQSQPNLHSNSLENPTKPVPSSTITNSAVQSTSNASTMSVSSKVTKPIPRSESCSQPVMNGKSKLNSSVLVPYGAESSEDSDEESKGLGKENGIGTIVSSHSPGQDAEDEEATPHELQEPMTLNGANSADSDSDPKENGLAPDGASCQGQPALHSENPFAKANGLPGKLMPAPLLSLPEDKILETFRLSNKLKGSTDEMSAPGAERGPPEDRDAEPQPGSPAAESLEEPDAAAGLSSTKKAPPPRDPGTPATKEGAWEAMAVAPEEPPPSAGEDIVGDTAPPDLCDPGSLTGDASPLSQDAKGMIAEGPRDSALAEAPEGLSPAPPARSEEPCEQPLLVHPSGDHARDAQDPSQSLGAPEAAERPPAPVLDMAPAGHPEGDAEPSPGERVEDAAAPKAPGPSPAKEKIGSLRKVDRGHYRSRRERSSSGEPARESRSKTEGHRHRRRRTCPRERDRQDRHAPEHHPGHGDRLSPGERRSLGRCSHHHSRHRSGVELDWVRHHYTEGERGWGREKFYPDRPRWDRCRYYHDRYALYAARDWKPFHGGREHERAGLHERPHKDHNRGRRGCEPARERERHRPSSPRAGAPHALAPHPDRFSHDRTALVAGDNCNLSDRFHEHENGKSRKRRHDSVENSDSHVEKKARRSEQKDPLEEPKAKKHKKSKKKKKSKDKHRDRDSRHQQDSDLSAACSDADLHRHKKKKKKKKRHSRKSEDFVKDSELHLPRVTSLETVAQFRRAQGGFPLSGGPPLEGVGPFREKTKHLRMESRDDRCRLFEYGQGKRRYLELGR
# Assay: log2 ratio of Biotin-Ahx-Ub-VS probe labelling (fragment/DMSO); higher = less target engagement (more negative = stronger competition), active = hit call of the paper (q ≤ 0.05, log2 ratio ≤ -1)
# Details: compound concentration: 200 uM; treatment time: 3 h
# Outline: (§1)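 Using Biotin-Ahx-Ub-VS at 0.5 µM final for 1 h, DUBs were labelled in HEK293T lysate (495 µg per sample) that had first been treated in triplicate with fragment at 200 µM or vehicle for 3 h. NeutrAvidin enrichment, LysC and trypsin digestion and diaPASEF LC-MS/MS followed. Spectronaut label-free quantities were global-median-normalised. Values are average log2 fragment/vehicle ratios by unpaired t-test, using proteins with ≥2 unique peptides.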
row,Compound,log2 ratio of Biotin-Ahx-Ub-VS probe labelling
1,O=C(CCl)NC1(c2ccc3c(c2)OCCO3)CCCC1,-0.0517
2,N#Cc1ccc(CNC(=O)CCl)cc1,0.0438
3,CC(NC(=O)CCl)c1cc2n(n1)CCCC2.Cl (stereo not given),0.487
4,O=C(CCl)N1CC=C(c2c[nH]c3ccccc23)CC1,0.0977
5,CCN1C(=O)C2CN(C(=O)CCl)CCN2C1=O (stereo not given),0.369
6,NC(=O)C1CCCN(C(=O)CCl)C1 (stereo not given),-0.105
7,CC(=O)C1CCCCN1C(=O)CCl (stereo not given),0.359
8,CC1CCc2onc(CNC(=O)CCl)c2C1 (stereo not given),0.0513
9,CCC1c2ccsc2CCN1C(=O)CCl (stereo not given),0.624
10,O=C(O)C1Cc2ccccc2CN1C(=O)CCl (stereo not given),-0.449
11,Cl.O=C(CCl)N[C@H]1C[C@@H](n2cccn2)C1,0.0882
12,O=C(CCl)N1CCc2sccc2C1,0.32
13,CC(NC(=O)CCl)c1csc(-c2ccccc2)n1.Cl (stereo not given),-0.201
14,Cc1ccc(N(C(=O)CCl)C2C=CS(=O)(=O)C2)cc1 (stereo not given),0.262
15,O=C(CCl)NCc1ccc(Cl)cc1,0.175

# Target: USP46 (UniProt P62068)
# Sequence (P62068 whole entry): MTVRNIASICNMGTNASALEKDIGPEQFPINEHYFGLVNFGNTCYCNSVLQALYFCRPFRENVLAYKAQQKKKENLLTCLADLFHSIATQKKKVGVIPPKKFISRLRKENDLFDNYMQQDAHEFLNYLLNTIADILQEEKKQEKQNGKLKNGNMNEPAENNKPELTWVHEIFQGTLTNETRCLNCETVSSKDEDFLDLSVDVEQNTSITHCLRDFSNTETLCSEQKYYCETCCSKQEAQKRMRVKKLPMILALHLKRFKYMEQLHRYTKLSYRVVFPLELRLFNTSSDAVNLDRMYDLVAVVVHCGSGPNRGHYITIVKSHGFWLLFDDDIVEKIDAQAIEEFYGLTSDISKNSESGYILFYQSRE
# Assay: as above
# Details: compound concentration: 200 uM; treatment time: 3 h
# Outline: as §1
row,Compound,log2 ratio of Biotin-Ahx-Ub-VS probe labelling
1,CNC(=O)C1CCN(C(=O)CCl)CC1,0.0795
2,O=C(CCl)Nc1cccc(NC(=O)c2ccccc2)c1,0.291
3,Cc1ccc(N2CCC(NC(=O)CCl)C2=O)cc1 (stereo not given),0.123
4,Cc1cccc(C(CNC(=O)CCl)N2CCOCC2)c1.Cl (stereo not given),0.086
5,O=C(CCl)N1CCC(C(O)c2ccc(F)cc2)CC1 (stereo not given),0.252
6,Cc1ccccc1C1(CNC(=O)CCl)CCOCC1,0.0453
7,CC(O)CC1CCN(C(=O)CCl)CC1 (stereo not given),-0.263
8,COc1cc(Cl)c(C)cc1NC(=O)CCl,-0.0884
9,Cl.O=C(CCl)NCCN1CCc2ccccc21,-0.521
10,CN(C)S(=O)(=O)c1ccccc1CNC(=O)CCl,0.0777
11,CN1c2ccccc2C(NC(=O)CCl)CS1(=O)=O (stereo not given),0.0351
12,CNC(=O)Cn1cc(NC(=O)CCl)cn1,0.000623
13,Cc1ccc(N(CCC#N)C(=O)CCl)cc1C,-0.12
14,Cc1cccc(N2CCC(NC(=O)CCl)C2=O)c1 (stereo not given),0.013
15,Cc1ccc(CC(NC(=O)CCl)c2ccccn2)cc1.Cl (stereo not given),0.168
16,O=C(CCl)N[C@H]1CCS(=O)(=O)c2ccccc21,0.0271
17,O=C(CCl)N1CCC(c2noc3cc(F)ccc23)CC1,-0.343
18,C/C(=C\CNC(=O)CCl)c1cnn(C)c1.Cl,-0.21

row,Compound,log2 ratio of Biotin-Ahx-Ub-VS probe labelling
1,CN(C)C(=O)c1ccc(CNC(=O)CCl)cc1,0.181
2,Cc1nc(CNC(=O)CCl)c2ccccn12.Cl,0.0871
3,O=C(CCl)NC1(c2ccc3c(c2)OCCO3)CCCC1,-0.105
4,N#Cc1ccc(CNC(=O)CCl)cc1,0.111
5,CC(NC(=O)CCl)c1cc2n(n1)CCCC2.Cl (stereo not given),-0.0285
6,O=C(CCl)N1CC=C(c2c[nH]c3ccccc23)CC1,-1.44 (active)
7,CCN1C(=O)C2CN(C(=O)CCl)CCN2C1=O (stereo not given),-0.0317
8,NC(=O)C1CCCN(C(=O)CCl)C1 (stereo not given),0.15
9,CC(=O)C1CCCCN1C(=O)CCl (stereo not given),0.0148
10,CC1CCc2onc(CNC(=O)CCl)c2C1 (stereo not given),0.0919
11,CCC1c2ccsc2CCN1C(=O)CCl (stereo not given),-0.333
12,O=C(O)C1Cc2ccccc2CN1C(=O)CCl (stereo not given),-0.111
13,Cl.O=C(CCl)N[C@H]1C[C@@H](n2cccn2)C1,-0.00232
14,O=C(CCl)N1CCc2sccc2C1,-0.578
15,CC(NC(=O)CCl)c1csc(-c2ccccc2)n1.Cl (stereo not given),-0.41
16,Cc1ccc(N(C(=O)CCl)C2C=CS(=O)(=O)C2)cc1 (stereo not given),-0.055
17,O=C(CCl)NCc1ccc(Cl)cc1,-0.0156

# Target: T2, USP47 (UniProt Q96K76)
# T2 sequence (whole entry): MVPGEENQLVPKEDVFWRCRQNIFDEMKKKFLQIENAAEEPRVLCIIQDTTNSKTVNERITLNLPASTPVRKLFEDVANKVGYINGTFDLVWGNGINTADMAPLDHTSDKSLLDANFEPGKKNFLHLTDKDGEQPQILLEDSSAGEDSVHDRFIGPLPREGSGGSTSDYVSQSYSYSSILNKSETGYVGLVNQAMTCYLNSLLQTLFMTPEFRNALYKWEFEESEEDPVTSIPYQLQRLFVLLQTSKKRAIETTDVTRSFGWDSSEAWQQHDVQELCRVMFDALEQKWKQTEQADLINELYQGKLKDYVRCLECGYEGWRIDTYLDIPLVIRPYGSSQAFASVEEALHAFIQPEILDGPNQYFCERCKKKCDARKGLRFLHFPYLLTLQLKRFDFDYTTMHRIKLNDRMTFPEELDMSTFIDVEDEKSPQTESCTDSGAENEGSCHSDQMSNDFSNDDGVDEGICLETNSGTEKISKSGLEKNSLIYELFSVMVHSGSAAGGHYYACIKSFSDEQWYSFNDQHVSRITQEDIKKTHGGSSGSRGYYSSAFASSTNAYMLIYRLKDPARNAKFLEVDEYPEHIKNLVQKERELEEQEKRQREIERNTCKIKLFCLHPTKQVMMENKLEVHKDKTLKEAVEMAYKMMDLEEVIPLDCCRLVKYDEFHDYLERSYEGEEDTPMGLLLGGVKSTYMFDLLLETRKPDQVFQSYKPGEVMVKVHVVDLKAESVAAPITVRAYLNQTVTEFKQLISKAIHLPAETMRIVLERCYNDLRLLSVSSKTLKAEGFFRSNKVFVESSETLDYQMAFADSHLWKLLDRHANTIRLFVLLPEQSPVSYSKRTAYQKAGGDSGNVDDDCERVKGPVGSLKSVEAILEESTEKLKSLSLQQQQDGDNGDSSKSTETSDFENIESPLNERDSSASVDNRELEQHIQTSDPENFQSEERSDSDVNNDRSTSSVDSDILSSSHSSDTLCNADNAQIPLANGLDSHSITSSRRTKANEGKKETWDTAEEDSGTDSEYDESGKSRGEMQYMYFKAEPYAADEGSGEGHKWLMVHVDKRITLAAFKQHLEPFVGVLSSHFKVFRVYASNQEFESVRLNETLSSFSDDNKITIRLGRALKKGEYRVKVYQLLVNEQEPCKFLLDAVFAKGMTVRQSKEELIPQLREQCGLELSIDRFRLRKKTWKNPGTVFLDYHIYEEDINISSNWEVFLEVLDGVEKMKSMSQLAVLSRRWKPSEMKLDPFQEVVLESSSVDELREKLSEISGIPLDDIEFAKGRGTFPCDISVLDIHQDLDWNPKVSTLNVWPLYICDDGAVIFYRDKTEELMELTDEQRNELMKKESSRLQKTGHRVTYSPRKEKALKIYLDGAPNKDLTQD
# Assay: as above
# Details: compound concentration: 200 uM; treatment time: 3 h
# Outline: as §1
row,Compound,log2 ratio of Biotin-Ahx-Ub-VS probe labelling
1,CNC(=O)C1CCN(C(=O)CCl)CC1,0.356
2,O=C(CCl)Nc1cccc(NC(=O)c2ccccc2)c1,-0.303
3,Cc1ccc(N2CCC(NC(=O)CCl)C2=O)cc1 (stereo not given),-0.186
4,Cc1cccc(C(CNC(=O)CCl)N2CCOCC2)c1.Cl (stereo not given),0.268
5,O=C(CCl)N1CCC(C(O)c2ccc(F)cc2)CC1 (stereo not given),-0.324
6,Cc1ccccc1C1(CNC(=O)CCl)CCOCC1,-0.619
7,CC(O)CC1CCN(C(=O)CCl)CC1 (stereo not given),-0.689
8,COc1cc(Cl)c(C)cc1NC(=O)CCl,-0.965
9,Cl.O=C(CCl)NCCN1CCc2ccccc21,0.103
10,CN(C)S(=O)(=O)c1ccccc1CNC(=O)CCl,-0.336
11,CN1c2ccccc2C(NC(=O)CCl)CS1(=O)=O (stereo not given),-0.132
12,CNC(=O)Cn1cc(NC(=O)CCl)cn1,0.0561
13,Cc1ccc(N(CCC#N)C(=O)CCl)cc1C,-0.28
14,Cc1cccc(N2CCC(NC(=O)CCl)C2=O)c1 (stereo not given),-0.0227
15,Cc1ccc(CC(NC(=O)CCl)c2ccccn2)cc1.Cl (stereo not given),0.0361
16,O=C(CCl)N[C@H]1CCS(=O)(=O)c2ccccc21,-0.0612
17,O=C(CCl)N1CCC(c2noc3cc(F)ccc23)CC1,-0.18
18,C/C(=C\CNC(=O)CCl)c1cnn(C)c1.Cl,-0.51

row,Compound,log2 ratio of Biotin-Ahx-Ub-VS probe labelling
1,CN(C)C(=O)c1ccc(CNC(=O)CCl)cc1,0.119
2,Cc1nc(CNC(=O)CCl)c2ccccn12.Cl,-0.0462
3,O=C(CCl)NC1(c2ccc3c(c2)OCCO3)CCCC1,-0.898
4,N#Cc1ccc(CNC(=O)CCl)cc1,0.323
5,CC(NC(=O)CCl)c1cc2n(n1)CCCC2.Cl (stereo not given),0.43
6,O=C(CCl)N1CC=C(c2c[nH]c3ccccc23)CC1,0.0399
7,CCN1C(=O)C2CN(C(=O)CCl)CCN2C1=O (stereo not given),0.124
8,NC(=O)C1CCCN(C(=O)CCl)C1 (stereo not given),-0.831
9,CC(=O)C1CCCCN1C(=O)CCl (stereo not given),-0.0598
10,CC1CCc2onc(CNC(=O)CCl)c2C1 (stereo not given),-0.0836
11,CCC1c2ccsc2CCN1C(=O)CCl (stereo not given),-0.618
12,O=C(O)C1Cc2ccccc2CN1C(=O)CCl (stereo not given),-0.301
13,Cl.O=C(CCl)N[C@H]1C[C@@H](n2cccn2)C1,0.175
14,O=C(CCl)N1CCc2sccc2C1,-0.774
15,CC(NC(=O)CCl)c1csc(-c2ccccc2)n1.Cl (stereo not given),0.0356
16,Cc1ccc(N(C(=O)CCl)C2C=CS(=O)(=O)C2)cc1 (stereo not given),-1.11 (active)
17,O=C(CCl)NCc1ccc(Cl)cc1,-0.0592
